Data: the supplement of paper PMC11417369
Over roughly 25,000 sequences, “ln(normalized median fluorescence intensity)” has its median near 9.3; the highest 2% begin near 10. Shown is part of a subset that was picked to be rich in the highest values.

Tested on: PF3D7_0420300 AP2 domain 1 (GST-tagged)
Experiment: gcPBM binding intensity (ln(normalized median fluorescence intensity)); higher = stronger DNA binding
Outline: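 The highest Masliner-normalised natural-log median intensity across replicate spots of either probe orientation is reported as binding intensity. GST-tagged P. falciparum DNA-binding domains expressed in E. coli were applied for 1 h to an Agilent 4 × 180k array of primer-extended double-stranded 36-bp intergenic genomic probes plus negative controls, and bound protein was detected with Alexa488 anti-GST antibody and scanned at 488 nm.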

Sequence | gcPBM binding intensity (ln)
CACATACAGACATACACACACATATAGATTAATATA [CACACA_site6399] | 9.93
AACATTATAAGACACACACACACATATATAAATATA [CACACA_site6622] | 10.3
CTTGTCATTGGGCACACACACATGTATAGGTTATTA [CACACA_site3058] | 9.7
AATACAATTTATAACACACACACAATAATACATATA [CACACA_site1252] | 10.2
TTTATTTATTAATACACACACACACGCCCACAAAAT [CACACA_site6253] | 10.2
CATACATACAAACACACACACATATAAATACATACA [CACACA_site4625] | 10.2
AAAAAAAAAAAAAGTACACACTTTTGCGTACAAGTA [CACACA_site5672] | 9.32
AATTATCAGGAATGATGTACTGAAATAAAAAAAAAA [XGTACX_site3280] | 9.11
TTTAGTGTTATAAAAAGTACATAATAATTCCTTTTC [XGTACX_site3208] | 8.95
TAATTTCTTTAGGGGGTGCTTTTATAGTTTTTATTA | 10.1
ACTTATATAAAACATTAACACACAAAGAAAAAAAAT [CACACA_site8529] | 9.96
AATGTGTATATATATACACACACATATATATATTTT [CACACA_site8596] | 9.75
GCAAAATAAAGAAGCACACAAAAATGAAATATATAT [CACACA_site3651] | 9.59
TATTAATTATATTTATGTACATAATCATATTATTAT [XGTACX_site7938] | 9.37
TTTATATAATTTTAATGTACATATATATATATAAAT [XGTACX_site4381] | 8.98
CAAAAAAAATTATACACACACACACCCATATATATA [CACACA_site1044] | 10.2
AAAAAAAATTAAATAAATAAATATACACATATATAT [GTGCAC_negctrl_site394] | 9.26
TTGTTAATAAAAATATTGGAAAGTTTATAAAATTTT [CACACA_negctrl_site1487] | 8.9
TGTGTCAAGTTTAATAAACGCATATAATATATATGA [CACACA_negctrl_site607] | 8.93
ATTTGGCATAAACACACACACACACCCACCCACATA [CACACA_site8096] | 10.4
TCTAATGATATATACACACACATATAGATTTATATA [CACACA_site7044] | 9.64
ATAAAGAAAATATGGAGTACATTTATATCCAATATA [XGTACX_site3085] | 9.17
ATATATATATATTACACACACACAAAAAAAATAAAG [CACACA_site118] | 10.4

Sequence | gcPBM binding intensity (ln)
CCATAAAACTATAATACACACATATAGATTAACATA [CACACA_site7849] | 9.7
CATAAAATATAAAACACACACACATATATTTATATA [CACACA_site6247] | 10
ACATAAAAATTATGCACACTTAATAAAGCGAAATGT [CACACA_site3183] | 9.45
AAATGAATAAATAGGTCACACACAAATATATATAAA [CACACA_site8764] | 9.91
CACTAAAATGGACACACACACACACCGATATATATA [CACACA_site6139] | 10.2
TATATATTAAAACACACACACATATATATATATATA [CACACA_site3787] | 9.67
TATATATATAAATACACACACACACCGATATATATA [CACACA_site5408] | 10.1
TGTTTGTAATTATGTATGCACTTTTTTGTATGTGTG [GTGCAC_site9668] | 9.58
TGGTAATACACATACACACACACATACACATATATA [CACACA_site7312] | 10.2
AAAAAAAAAACAAATGCATGTAATATAAGAATTACA [TGCATGCA_site908] | 9.27
TATATATATAAATACACACACACCCTAAAAATATAT [CACACA_site4970] | 10.1
TAAATAAAAAGACACACACACATATTTATATTTATA [CACACA_site7135] | 10
CATAGATACATACACGCACACACATATATATATATA [CACACA_site13] | 9.87
CACCCACACCAACACACACACATATATAATATATAT [CACACA_site595] | 10.1
AAAATACATAGACACACACACACACGGATATAAATA [CACACA_site7643] | 10.2
TTGTTTTGCTAAAAATGTACTCTATATAAAAGCTTT [XGTACX_site4027] | 8.98
GTGTCAAATTTTATAACACACAAAAGGTTATATAAG [CACACA_site7839] | 9.28
ATAATATAAATATACACACACACATATATATATATA [CACACA_site2905] | 9.91
ACCTATTTCAAACACACACACACACCCACAAACATA [CACACA_site977] | 10.4
ATAAAAAAAGGACACACACACATATATTTATTTATA [CACACA_site7438] | 10.1
TATATATAGAAACACACACACACCAAAGCGTAGCGC [CACACA_site62] | 10
AAAAAAAAAAAAAAAAGTACGTATCAAAGCATCAAA [XGTACX_site880] | 9.42
TTAATAAGAGAGCAATAGGTGGACTGTTTCTTTTAT [CACACA_negctrl_site1239] | 9.22

Sequence | gcPBM binding intensity (ln)
GGCATGACTATCTGCACACATAAAAATAAGAAATAC [CACACA_site841] | 9.56
TATTCCCCCAAACACACACACACACCCACATACCAC [CACACA_site2304] | 10.3
TATATACGCAAACACACACACACATACACCCACATA [CACACA_site1724] | 10.2
CTTGTATATAAACACACACACACTTTCTTTTTTTAA [CACACA_site8602] | 9.91
TATATATATATAATAGTGCATAAATAAATATATAAA | 9.28
AATTAACAAAAACACACACACACACCCACAAAAAAA [CACACA_site517] | 10.1
AATAAAGCAATAAATACACACATATTTATATTTATA [CACACA_site7390] | 9.56
GTATAATATGAACACACACACACACGCAAAAAAAAA [CACACA_site7036] | 10.1
TATATATATATTTTAACACACACATATATATATTTA [CACACA_site8892] | 9.63
GTTACACCAACAAACACACACACACCGACACCCAAA [CACACA_site5361] | 10.1
AAATAATTCAAAAAAACACACAAATTACAAAATAAA [CACACA_site269] | 9.72
TACATATAAAAGTACACACACACACCCATATATATA [CACACA_site941] | 10.2
TACAAAAAAAATGTATTTAGGACATATATATGTTTA [XGTACX_negctrl_site455] | 9.02
TAATAAATAAATGACACACACACACCCAAAAAAAAA [CACACA_site2623] | 10.2
CAAAAAAAGTTATACACACACACACGGATATAAATA [CACACA_site6619] | 10.1
AAAGAAAAAAAAAACACACACACACGCATTCAATAT [CACACA_site6169] | 10.1
TATTTATTAAGACACACACACACACGCACAAAATAA [CACACA_site6254] | 10.2
AAAAAAAAAAAACACACACACAAATACAAATGGTAA [CACACA_site1720] | 10.1
TTATAAAATAAACTTACACACATGAAATATTATATT [CACACA_site1945] | 9.49
AGGATATGCAGACACACACACATATAGATTTATATA [CACACA_site7100] | 9.73
TAAATAAAAAAACACACACACATATATATATATATA [CACACA_site2269] | 9.94
TAAATACAGACATATACACACATATATATATATATA [CACACA_site4382] | 9.28
AAAAAAATATATTCCTAATTTATGATTAAAAGGAAT [CACACA_negctrl_site751] | 8.98

Sequence | gcPBM binding intensity (ln)
AAAAAACACGGACACACACACATATACATACATACA [CACACA_site5470] | 10.1
AATATGTAGTAATCAAGTACTAATGTCTTAATTCGG [XGTACX_site308] | 9.27
TATATATATAATATTGCACACAAAATTAAAAGTAAA [CACACA_site7889] | 9.47
TATTTTTATATAATGTGTACTTATACCTTATTTTTT [XGTACX_site1658] | 9.3
GCTTATAAAGGCAGAAGTACTGTATTCCTATATATA [XGTACX_site8865] | 9.22
TTGTTATAGAAGCATTCACACACACCCATACATACA [CACACA_site8414] | 9.87
ATATATGATGTAAAAGCACACATATATATATATATA [CACACA_site9330] | 9.21
TAATATATGTTATATACACACATATAAATATAAATA [CACACA_site6339] | 9.2
TACAGACTAAAATACACACACACACGCACATATATA [CACACA_site7875] | 10.2
ATCTATAAATTTCCACGTACATATATATATATATAT [XGTACX_site4502] | 9.32
TTAATGGAAAAATAGGCACACACACCGATATACATA [CACACA_site8356] | 9.94
TTTTCCCTTACAGAAAAAAAAAAATTCCTAACCCCG [CACACA_negctrl_site650] | 9.03
AATATTATAATATAAACACACAAAATTCAATTATAT [CACACA_site3789] | 9.69
TTAACAAATAGACACACACACACACGCAAAAAAAAA [CACACA_site6387] | 10.2
ATAAAAAAATCAGACACACACACGTAAACACATACA [CACACA_site5529] | 10.1
AAAAAAAACAGACACACACACATTCAATATAAAACA [CACACA_site41] | 10.2
AAAAAAAAAAAAAAATACAAGCACATTTATATAAGC [GTGCAC_negctrl_site695] | 9.46
AAAAAAAAAAGACACACACACAAAATAAACAAACAA [CACACA_site7308] | 10.3
CACACCCACAGACACACACACACATATATATATATA [CACACA_site363] | 10.2
AAAAAAAAAAAAGAAACACACATATATATATATATA [CACACA_site140] | 9.23
